VP16 counter – Gal4-VP16 reporter inhibition counter-screen; Drosophila S2 Gal4-VP16 UAS-luciferase, luminescence, 20 h; Potency, µM (titrated, usually from 53.6 µM), inactives show top-dose activity, negative = inhibition, actives largely listed as inhibitors; 310,000 tested, 3.5% active;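 further: Gal4-VP16 expression switched on by copper sulfate through the metallothionein promoter; potency means the concentration at half of the fitted maximal effect; on the % scale 0 is the no-effect control and ±100 the full control effect; nearly all actives have a fitted effect of over 50% in size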
CBFb RUNX1 block – CBF-beta/RUNX1 interaction disruption; Q01196+Q13951; AlphaScreen CBFb-His/RUNX1-biotin binding, biochemical; Potency, µM (top dose mostly 59.8 µM), without a hit: at the top dose activity, negative = inhibition, actives largely listed as inhibitors; 230,000 tested, under 10 active; AID 1477; further: % of control where 0% means no effect
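CBF-beta (His) and RUNX1 (biotin), 30 nM each; 20 min preassociation; + compound, 15 min; + beads 50 ng each (Ni, streptavidin), 90 min; RT; AlphaScreen read.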
CtBP-E1A blk – blocks the CtBP interaction with E1A; AlphaScreen GST-E1A/His-CtBP binding, 1536-well; active compounds read low; AID 651724; activity change, % (test concentration not listed); 340,000 tested, 0.49% active; in the data active means activity change below about -65%; inconclusive means mostly about -30% to -63%; further: on the % scale 0 is the no-effect control and ±100 the full control effect
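In 5 uL wells, 23 nL compound meets equimolar GST-E1A and His-CtBP (5X stock 125 nM each) for 2 h, 37 °C. Beads (5X, 50 ug/mL) then 1 h, 37 °C, dark.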
RORgamma inh – blocks mouse ROR gamma transcriptional activity; P51450; Drosophila S2 Gal4-RORgamma UAS-luciferase reporter, 20 h; Potency, µM (top dose mostly 53.6 µM), for inactives: at the highest dose activity change, negative = inhibition, hits mostly inhibitors; 310,000 tested, 5.4% active; further: potency means the concentration at half of the fitted maximal effect; on the % scale 0 is the no-effect control and ±100 the full control effect; nearly all actives have a fitted effect of over 60% in size
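Schneider cells (Drosophila), stable Gal4 DBD–ROR gamma + UAS-luc; 1 hr cmpd preincubation; Cu2+ induction 700 uM final; 20 hr ambient; luminescence.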
MBNL1-CUG inh – inhibitors of human MBNL1 binding to CUG repeat RNA. Q9NR56. TR-FRET MBNL1-His/biotin-(CUG)12 binding, 665/545 ratio. Potency, µM (titrated, usually from 57.5 µM), for inactives: at the highest dose activity change, negative = inhibition, actives largely listed as inhibitors. 280,000 tested, 0.036% active; active means well fitted inhibition curve with a large enough effect in the signal ratio, with a control signal flat, not every such curve was filed as active; inconclusive means small, poorly fitted or top-dose-only effect, or effect the other way, or a change in a side signal; inactive means no such curve, though single readings can be large or run the other way; the % refers to the signal ratio; further: potency means the concentration at half of the fitted maximal effect; on the % scale 0 is the no-effect control and ±100 the full control effect
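MBNL1-His + Biotin-(CUG)12, cpd titration 92 nM–58 uM; Tb anti-His Ab 0.055 ng/ul, SA-XL665 5 nM (final); 60 min RT; ratiometric 665/545 nm, Ex 340 nm; normalized to buffer and full-complex controls.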
Six1-Eya2 inh – inhibitors of human Six1/Eya2 interaction; 360,000 tested, 0.56% active; AID 651725; activity change, % (no concentration beside the values); AlphaScreen GST-Six1/His-Eya2 binding, biochemical; active compounds read low; in the data active means activity change below about -65%; inconclusive means mostly about -30% to -63%; further: on the % scale 0 is the no-effect control and ±100 the full control effect
Target sequence (O00167 whole entry, looked up): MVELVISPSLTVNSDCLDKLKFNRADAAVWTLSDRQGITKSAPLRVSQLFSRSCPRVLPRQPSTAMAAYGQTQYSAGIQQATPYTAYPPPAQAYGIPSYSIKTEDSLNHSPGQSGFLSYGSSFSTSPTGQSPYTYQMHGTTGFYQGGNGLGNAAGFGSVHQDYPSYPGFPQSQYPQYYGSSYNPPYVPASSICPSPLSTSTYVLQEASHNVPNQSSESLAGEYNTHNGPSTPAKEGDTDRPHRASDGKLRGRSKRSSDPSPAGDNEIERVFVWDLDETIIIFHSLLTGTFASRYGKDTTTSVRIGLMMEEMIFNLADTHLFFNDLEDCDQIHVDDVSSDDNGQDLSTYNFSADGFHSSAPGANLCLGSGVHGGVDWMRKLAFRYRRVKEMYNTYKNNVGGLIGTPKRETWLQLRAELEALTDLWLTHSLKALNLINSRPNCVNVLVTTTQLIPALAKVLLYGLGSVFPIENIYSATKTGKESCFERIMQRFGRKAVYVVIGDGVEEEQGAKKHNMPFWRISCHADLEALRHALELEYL
Target sequence (Q15475 whole entry, looked up): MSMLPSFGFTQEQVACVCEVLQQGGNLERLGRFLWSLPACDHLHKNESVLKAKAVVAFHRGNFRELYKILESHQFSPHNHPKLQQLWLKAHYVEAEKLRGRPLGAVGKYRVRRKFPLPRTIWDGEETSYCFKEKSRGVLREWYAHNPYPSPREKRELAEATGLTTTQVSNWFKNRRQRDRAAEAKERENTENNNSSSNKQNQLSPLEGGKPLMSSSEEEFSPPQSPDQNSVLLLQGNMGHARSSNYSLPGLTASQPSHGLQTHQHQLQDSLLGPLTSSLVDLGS
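Six1/Eya2 binding was read as AlphaScreen signal after compounds were pinned into GST-Six1 plus His-tagged Eya2 (5X stock 250/500 nM) in pH 8.0 Tris/NaCl/TCEP buffer, beads added, then incubated 1 h, 37 C, dark.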
* = called active by the depositor; ? = inconclusive; . = no result shown; [ ] = another dose, or the depositor's remark. Compounds with a hit are over-represented: about 5.5% of the library has one in this group of screens. Unless noted, the call rests on the fitted dose curve; in most records, active means well fitted curve in the direction sought with a large enough effect; inconclusive means small, poorly fitted or top-dose-only effect, or another doubt; inactive means no such curve, though single readings can be large; an effect the other way counts as inactive or inconclusive.

SMILES | VP16 counter | CBFb RUNX1 block | CtBP-E1A blk | RORgamma inh | MBNL1-CUG inh | Six1-Eya2 inh
C=C1SC(Nc2c(C)cccc2C)=NC12CCCCC2 | 2.2µM* | -7% | -1 | 4µM* | -10% | -3
CCCC1(CC)C(=O)NC(=O)N=C1N (configuration not stated) | . | . | 4 | . | . | 6
COc1ccccc1CNC(=S)NC1CCCCC1 | 10µM* | 1% | 6 | 2.2µM* | 0% | -20
CC1(C)CC(=O)C(C=Nc2cc(C(=O)c3ccccc3)ccc2N)=C(O)C1 | ? | -5% | -1 | 7.9µM* | ? | -10
C[n+]1c2n(c3ccccc31)N=C(c1cc(C(C)(C)C)c(O)c(C(C)(C)C)c1)CS2 | 7.9µM* | -5% | -5 | ? | 5% | -10
Oc1cccc2ccc(/C=C/c3ccccc3Cl)nc12 | 4.5µM* | . | . | 4µM* | 6% | 6
CCOC(=O)/C(O)=C(\C#N)c1nc2ccccc2[nH]1 | -6% | -2% | -2 | ? | 8% | -10
O=c1c(/C=N/OCc2ccc(Cl)cc2Cl)c[nH]n1-c1cccc(Cl)n1 | 20µM* | ? | 4 | 13µM* | -2% | 1
CC(=O)c1cccc(NC(=S)NCc2ccco2)c1 | 1% | 0% | . | -4% | -1% | -4
COc1ccc(C(=O)NC(=O)Nc2cc(C)ccn2)cc1 | 0.18µM* | 6% | 7 | 0.04µM* | -1% | 6
CCOc1ccc(C(=O)OCC(=O)NCCCc2ccccc2)cc1 | -9% | . | -5 | -19% | 3% | 0
NNC(=S)Nc1c(Br)cc(F)cc1Br | ? | 5% | 0 | 6.3µM* | -1% | -1
C=CC1=C2C=C(C3CC3)N(CCCCO)C=C2C(=O)C(C)(OC(=O)c2ccco2)C1=O (configuration not stated) | . | -2%[13.1 µM] | . | . | . | .
CC(Sc1ccccn1)C(=O)NC1CCCC1 (configuration not stated) | . | . | 6 | . | . | 7
COc1cccc(Cn2c(=O)c(C)nc3cnc(OCc4ccccc4)nc32)c1 | -7% | . | . | -7% | . | .
CCCCN(CCCC)S(=O)(=O)c1ccc(NC(=O)c2cccs2)cc1 | -27% | 5% | 10 | -19% | -6% | 1
CN(C(=O)c1ccccc1)C(=O)c1ccccc1 | . | . | -25 | . | . | 11
COc1cccc(C(NC(C)=O)c2ccc3cccnc3c2O)c1 (configuration not stated) | 5µM* | . | -91* | 2.8µM* | 12% | -67*
Cc1ccc(S(=O)(=O)Nc2c(Cl)c(Cl)c(O)c3ccccc23)cc1 | ? | . | . | 18µM* | ? | .
C/C(Cn1cnc([N+](=O)[O-])n1)=N\NC(=O)c1ccc(O)cc1O | ? | -1% | -17 | 0.2µM* | ? | -22
Cc1cc2nc(C(C)(C)C)c(CC3CCCCC3)n2c(C)c1Br | . | . | 7 | . | . | 0
O=C(NC1CCCCC1)C(c1ccnc2ccccc12)n1c(=O)c(-c2ccccc2)nc2ccccc21 (configuration not stated) | . | . | -1 | . | . | 4
CCN1/C(=C2\SC(=S)N(Cc3ccccc3)C2=O)Sc2ccccc21 | -2% | 1% | 0 | 1% | -4% | 0
O=c1c(-c2ccc(F)cc2)nc2cncnc2n1C1CC1 | -15% | . | . | -12% | . | .
COc1ccc(NC(=S)NCc2ccc3c(c2)OCO3)cc1 | ? | -5% | -5 | 13µM* | -11% | -8
SMILES | VP16 counter | CBFb RUNX1 block | CtBP-E1A blk | RORgamma inh | MBNL1-CUG inh | Six1-Eya2 inh
O=C(O)CNC(=S)NCc1ccccc1 | -16% | 10% | -7 | -25% | -7% | 14
COc1ccc(/C=C/C(=O)NC(=S)N2CCCCC2)cc1OC | ? | . | 1 | ? | 16% | 2
Cc1c(C(=O)Nc2nc3ccccc3[nH]2)cccc1[N+](=O)[O-] | 10µM* | -5% | 11 | 7.9µM* | 8% | 2
Cc1nnc(SCC(=O)Nc2ccccc2F)n1-c1ccc(F)cc1 | -5% | . | . | 12% | 6% | -3
c1ccc(-c2ncc(CSc3nncn3-c3ccccc3)s2)cc1 | 16% | -1% | 0 | -33% | 7% | 17
CCOc1cccc(CNc2ccc(O)cc2)c1OCc1ccc(Cl)cc1Cl | ? | -18% | -26 | 16µM* | ? | 18
C(=N\Nc1nn[nH]n1)/c1ccccc1 | 4% | -16% | 3 | -12% | 2% | 6
CC(c1ccccc1)n1cc(C(=O)NCc2ccncc2)nn1 (configuration not stated) | -10% | 1% | 2 | -8% | 1% | 6
CCCN1C(=O)CC(c2ccco2)Sc2ccccc21 (configuration not stated) | ? | -9% | -7 | 16µM* | 0% | -5
Oc1ccc(/C=N/NC(=S)NCCN2CCOCC2)c(O)c1 | -10% | ? | . | 13µM* | . | -90*
S=c1[nH]nc(Cc2cccs2)n1-c1ccccc1Cl | ? | 7% | 0 | 6.3µM* | 4% | -3
C=CCNc1nc2c(c(=O)n(C)c(=O)n2C)n1CCCCCC | 5µM* | 2% | -1 | ? | 4% | -1
CC(NC(=S)NCCN1CCOCC1)C12CC3CC(CC(C3)C1)C2 (configuration not stated) | -14%[10 µM] | -1% | -6 | 5µM* | -10% | -5
CC1=NN(C(=O)COc2ccccc2)C(O)(c2ccccc2)C1 (configuration not stated) | 10µM* | 3% | 8 | 6.3µM* | . | 3
CCCCCCCCCCCCOCCOCCOCCOCCO | -9% | 23% | . | ? | . | .
CCOC(=O)N1CCN(C(=O)c2ccc(Cn3c(=S)[nH]c4ccc(Br)cc4c3=O)cc2)CC1 | 14µM* | . | -20 | ? | 3% | 1
O=C(NCC(O)c1ccc([N+](=O)[O-])cc1)C1=COCCO1 (configuration not stated) | . | . | -1 | . | . | 6
Cn1c(=O)c2[nH]c(C3CCC3)nc2n(C)c1=O | . | . | -4 | . | . | 12
C=CCNC(=S)Nc1sc2c(c1C(=O)OCC)CC(C(C)C)OC2 (configuration not stated) | 4.5µM* | 0% | -1 | 5µM* | -2% | -8
COC(=O)c1ccccc1NC(=O)C1CC(c2ccccc2O)=NO1 (configuration not stated) | ? | 13% | -3 | 13µM* | -4% | -2

Bioassay records from PubChem.
